Bioassay records from PubChem.
MCF10A rereplic: DNA re-replication induction in MCF 10a cells | MCF 10A DNA re-replication, Hoechst nuclear intensity, 48 h | Potency, µM (top dose mostly 46.1 µM), inactives show at the highest dose activity, positive = re-replication, hits mostly activators | 350,000 compounds, 2.9% hits | AID 624296; note: potency is the fitted concentration of half-maximal effect; % of control where 0% means no effect; nearly all actives have a fitted effect of over 50% in size
ATXN2 expr inh: reduces ATXN2 reporter expression in HEK-293 cells. 360,000 compounds, 0.72% hits. Potency, µM (series often up to 57 µM), inactives show top-dose activity change, negative = inhibition, usual class: inhibitors. HEK-293 ATXN2-luciferase reporter, luminescence, 24 h. AID 1745845; note: potency is the fitted concentration of half-maximal effect; % is set by controls: 0 for no effect and ±100 for the full control effect; nearly all actives have a fitted effect of over 55% in size
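ATXN2-luciferase reporter cells (luciferase flanked by upstream and downstream ATXN2 gene portions) were treated 24 h at 37 °C with compounds at up to 57 uM. SteadyGlo luminescence gave expression; GF-AFC fluorescence gave viability.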
PINK1 expr mod: PINK1 expression modulation. PINK1 immunofluorescence, high-content cytometry, 24 h. Potency, µM (top dose mostly 76.6 µM), inactives show top-dose activation (PINK1 increase), usual class: activators. 410,000 compounds, 0.2% hits. AID 624263; active = well fitted activation curve with a large enough effect; inconclusive = small, poorly fitted or top-dose-only effect; cell line not stated here; note: potency is the fitted concentration of half-maximal effect; % of control where 0% means no effect; nearly all actives have a fitted effect of over 65% in size
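Compound titrations (5 concentrations, 24 h) on a stable cell line; DMSO and CCCP controls. Endpoint: fixed-cell PINK1 immunofluorescence with mitochondrial, cell and nuclear markers, scanned by microplate cytometer.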
ATXN viability: cell viability loss in ATXN counter-screen; S2 cells (HEK-293 line with an ATXN2-luciferase reporter) viability, CellTiter-Fluor protease fluorescence, 24 h; Potency, µM (titrated, usually from 56.7 µM), most hits filed as cytotoxic; 400,000 compounds, 0.49% hits; AID 651635; note: potency is the fitted concentration of half-maximal effect; nearly all actives have a fitted effect of over 40% in size
IL1B secr inh: blocks inflammasome-driven IL-1 beta release; THP-1 LPS/ATP IL-1B secretion, AlphaLISA, 16 h; hits give low values; activity change, % at 57.5 µM; 360,000 compounds, 4.7% hits; AID 743279; in the data active = activity change below about -50%; inconclusive = mostly about -30% to -49%; note: % is set by controls: 0 for no effect and ±100 for the full control effect
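THP-1 cells pretreated 1 hr with compounds (up to 57.5 uM final), then stimulated with LPS (250 ng/mL final) plus ATP (1.25 mM final); secreted IL-1B measured by AlphaLISA after 16 hr, decreased signal indicating inhibition.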
SW480 rerep: inducers of DNA re-replication in SW480 colon cancer cells; SW480 DNA re-replication, Hoechst DNA content imaging, 48 h; Potency, µM (doses to about 46.1 µM), for the others: top-dose re-replication activation, actives largely listed as activators; 340,000 compounds, 1.8% hits; AID 624297; note: potency is the fitted concentration of half-maximal effect; % of control where 0% means no effect; nearly all actives have a fitted effect of over 55% in size
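Treated cells incubate 48 hr (37 C, 5% CO2), are stained 40 min with Hoechst, and nuclear fluorescence is enumerated; a rise in nuclei with high DNA signal marks re-replication.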
Active calls of the source: *; i = inactive; ? = inconclusive; · = not tested or not shown; [ ] = another dose, or the depositor's remark. Most compounds without a hit are left out; they make up all but 7.1% or so of the library. Unless noted, calls come from the whole dose curve; as a rule, active = well fitted curve in the direction sought with a large enough effect; inconclusive = small, poorly fitted or top-dose-only effect, or another doubt; inactive = no such curve, though single readings can be large; an effect the other way counts as inactive or inconclusive.

SMILES	MCF10A rereplic	ATXN2 expr inh	PINK1 expr mod	ATXN viability	IL1B secr inh	SW480 rerep
CCOC(=O)c1c(NC(=O)CSc2cn(CCNC(=O)c3c(F)cccc3F)c3ccccc23)sc2c1CCC2	·	1%	-1%	?	·	·
O=C(NCCNc1ccc(Cl)cc1[N+](=O)[O-])c1cccnc1	-13%	-23%	4%	i	0	?
COC(=O)Cn1cnc2c(Cl)nc(F)nc21	14%	-9%	3%	i	-90*	?
Cc1ccc(Cn2nc(C)c(NC(=O)c3cc(-c4ccco4)on3)c2C)cc1	?	?	-4%[38.3 µM]	i	8	2%
Cc1cccc(Cc2c(C)nc3nc(SCc4ccccc4C)nn3c2C)c1	·	0%	1%	i	·	·
Cc1ccc(S(=O)(=O)c2c(O)cc(C)c(NS(=O)(=O)c3ccc(Cl)cc3)c2C)cc1	·	?	6%	i	·	·
CCC(C)(C)c1ccc(Oc2ccc(N)cc2)cc1	15µM*	6.7µM*	11%	i	-12	18%
CN(C)CCCN(Cc1ccccc1)C(=S)Nc1ccc(SC(F)F)cc1	24%	-25%	-1%	?	?	12%
CCCC(=O)NCCCCNC(=O)CCC	-1%	1%	2%	i	1	-8%
N#CCSc1nnc(SCC#N)s1	-4%	54%	1%	i	-71*	-2%
Cc1ccc(C(=O)Cn2c(=N)n(N)c3ccccc32)cc1	5%	45%	0%	i	?	-1%
CC(NC(=O)Nc1nnc(C(F)(F)F)s1)(C(F)(F)F)C(F)(F)F	12µM*	?	?	?	-62*	?
Cc1ccc(CN2CCc3nc(N4CCN(c5ccccc5F)CC4)ncc3C2)s1	·	-2%	2%	i	·	·
O=C(Nc1cc(S(=O)(=O)N2CCOCC2)ccc1N1CCCCC1)c1ccccc1Br	12%	8%	0%	i	-59*	7%
O=C(C[C@@H]1C=C[C@H](NC(=O)Cc2ccccn2)[C@@H](CO)O1)NCCc1ccccc1	·	·	·	·	-98*	·
O=c1c2c(-c3ccccc3)csc2nc2c3ccccc3c(NCCN3CCOCC3)nn12	9.2µM*	?	-2%	·	-101*	?
Cc1ccc(CNCCC2=CCCCC2)cc1	21%	-12%	-7%[38.3 µM]	i	-69*	?
O=C1NC(=O)C(Cc2ccccc2)(C2CCN(Cc3cccn3-c3cccnc3)CC2)N1 (configuration not stated)	·	·	0%	i	·	·
COc1cc(OC)cc(-c2nc3nc(C)c(CCC(=O)Nc4ccc(F)cc4F)c(C)n3n2)c1	·	5%	3%	i	·	·
CCN(CC)C(=O)CSc1nc2sc3c(c2c(=O)n1CCCOC)CCC3	?	4%	2%	i	-55*	2%
CC(C)C1C(c2ccccc2)NC(c2ccccc2)CC1(O)c1ccc(F)cc1 (configuration not stated)	16µM*	?	1%	?	0	?
CCOCCn1c(C2CCN(CCc3ccc(C(C)(C)C(=O)O)cc3)CC2)nc2ccccc21	·	0%	·	i	·	·
Cn1c2ccccc2c2cc(/C=N/NC(=O)c3cc(O)cc(O)c3)ccc21	?	-13%	-1%	i	-86*	2%
C[C@H](CO)N1C[C@H](C)[C@@H](CN(C)Cc2ccc(C(=O)Nc3ccccc3N)cc2)Oc2c(NC(=O)C3CCCCC3)cccc2C1=O	24%	?	0%	20µM*	-22	3%
CCOC(=O)/C=C/C(=O)OCC(=O)NCc1ccccc1	?	·	8%	i	-91*	?
Cc1nn(CCC(=O)N2CCN(S(=O)(=O)c3ccccc3)CC2)c(C)c1C	4%	-8%	0%	i	14	-3%
